The text below walks through data of PubChem BioAssay (EPA / NIEHS).

Records with an inconclusive call do not appear. Calls of active or inactive are those of the source. How the source made its calls, unless noted: active means hit-call score of the fitted dose curve at least 0.9, where 1 is the maximum; inconclusive means response in the unintended direction; inactive means score below 0.9.

Assay [1] in a line: TOX21_p53_BLA_p2_viability: Viability Assessment in the Tox21 HCT-116 p53 Agonism Beta-lactamase Assay, Phase 2 (AID 2283591).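 Further: actives lower the ATP signal meaning cytotoxicity.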 The procedure, abridged:
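HCT116 p53-bla cells, 4000/well, dosed after 5 h plating (217-fold dilution of DMSO stocks) and incubated 16 h at 37C. Viability taken as cellular ATP by CellTiter-Glo luminescence after 30 min RT; signal loss marks cytotoxicity.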

The target of assay [2] is Cellular tumor antigen p53 (Homo sapiens) (UniProt P04637). Kind of assay: TOX21_p53_BLA_p2_ratio: Tox21 HCT-116 p53 Agonism Beta-lactamase Assay, Ratio, Phase 2 (AID 2283592). The procedure, abridged: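 Readout: blue/green (460/530 nm) FRET emission ratio after 2 h CCF4-AM loading at room temperature, excitation 405 nm. HCT116 p53 bla cells, 16 h compound exposure at 37C, 5% CO2; agonist direction fitted against DMSO baseline.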

Assay [3] is described as follows: TOX21_p53_BLA_p4_viability: Viability Assessment in the Tox21 HCT-116 p53 Agonism Beta-lactamase Assay, Phase 4 (AID 2283597).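 Further: hits lower the luminescence signal meaning cytotoxicity.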 Put shortly: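 ATP content by CellTiter-Glo luminescence, 30 min RT, read after the beta-lactamase ratio step. Cells: HCT116, 4000/well, compound added after 5 h, exposure 16 h at 37C. Signal loss = reduced viability.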
Assay [4] deals with Cellular tumor antigen p53 (Homo sapiens) (UniProt P04637). Briefly: TOX21_p53_BLA_p5_ratio: Tox21 HCT-116 p53 Agonism Beta-lactamase Assay, Ratio, Phase 5 (AID 2283599). The procedure, abridged: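 HCT-116 p53-bla cells (4000/well) plated 5 h, dosed with compound (217-fold DMSO dilution) for 16 h at 37 C; CCF4-AM substrate 2 h at room temperature. Activity is the 460/530 nm emission ratio (405 nm excitation), fitted in gain-of-signal direction versus DMSO.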

Assay [5] can be described thus: TOX21_p53_BLA_p5_viability: Viability Assessment in the Tox21 HCT-116 p53 Agonism Beta-lactamase Assay, Phase 5 (AID 2283600). The procedure, abridged: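 ATP luminescence (CellTiter-Glo, 30 min, RT) served as the viability read-out, with loss of signal indicating cytotoxicity. Compounds in DMSO were pinned at a 217-fold dilution onto 4000 cells/well and incubated 16 h, 37C.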

In assay [6] the target is Cellular tumor antigen p53 (Homo sapiens) (UniProt P04637). Briefly: TOX21_p53_BLA_p4_ratio: Tox21 HCT-116 p53 Agonism Beta-lactamase Assay, Ratio, Phase 4 (AID 2283601). The procedure, abridged:
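HCT-116 p53 beta-lactamase reporter cells (4000/well) preincubated 5 h, then compound (217-fold dilution of DMSO stock) for 16 h at 37C. CCF4-AM substrate added 2 h at room temperature; 460/530 nm emission ratio fitted upward versus DMSO.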

A short description of assay [7]: ACEA_ER_AUC_viability: ACEA Biosciences xCELLigence Real-Time Cell Analysis on Estrogen Receptor Agonism for Viability (AID 2283782).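 Further: hit means loss of impedance signal meaning reduced cell growth or viability.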 Put shortly:
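Read-out: real-time electrical impedance (RT-CES) area under curve, loss of signal taken as reduced viability, normalized to DMSO baseline. T-47D cells, charcoal-stripped serum medium, compounds up to 100 uM final, continuous exposure, 80 h.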

Assay [8] can be described thus: CCTE_Harrill_HTTr_Viability_MCF7: CCTE's 6-hour Cell Viability Assessment for the High-Throughput Transcriptomics (HTTr) Platform, in MCF-7 cells cultured in DMEM + 10% fetal bovine serum, Harrill Lab (AID 2284010; active means hit-call score of the fitted dose curve at least 0.9, where 1 is the maximum; inactive means score below 0.9). The procedure, abridged: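 PI exclusion, high-content imaging; 8-pt dilution series, 6 h exposure; bidirectional fit vs DMSO (neg. ctrl/baseline); gain of signal = loss of membrane integrity.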

The nature of assay [9]: CCTE_Harrill_HTTr_Apoptosis_MCF7: CCTE's 6-hour Apoptosis Assessment for the High-Throughput Transcriptomics (HTTr) Platform, in MCF-7 cells cultured in DMEM + 10% fetal bovine serum, Harrill Lab (AID 2284011; active means hit-call score of the fitted dose curve at least 0.9, where 1 is the maximum; inactive means score below 0.9). Put shortly:
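Read-out: CellEvent Caspase 3/7 Green signal by high content imaging, gain-of-signal indicating apoptosis. MCF-7 cells, DMEM + 10% FBS, eight-point dilution series, 6 h exposure. Curves fitted bidirectionally relative to DMSO negative control.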

Assay [10] in a line: CCTE_Harrill_HTTr_CellCount_MCF7: CCTE's Cell Proliferation Assessment for the High-Throughput Transcriptomics (HTTr) Platform, Harrill Lab (AID 2284012).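 Further: count of Hoechst-stained nuclei per well by high-content imaging in MCF-7 cells; cells exposed to compound for six hours; intended direction is loss of nuclei count meaning fewer cells.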 Put shortly:
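Readout: Hoechst nuclear count by high-content imaging. MCF-7, 8-point dilution series, 6 h exposure. Bidirectional fit vs DMSO baseline.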

Assay [11] is described as follows: STM_H9_OrnCyssISnorm_ratio: Stemina devTOX quickPredict H9 human embryonic stem cell (hESC)-based Assay for Ornithine (ORN):Cystine (CYSS) Ratio (AID 2283714). Put shortly: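 UPLC-HRMS of spent media: ORN/CYSS ratio of internal-standard-normalized percentages, DMSO (0.1%) baseline. Pluripotent H9 hESCs, 72h exposure, daily re-dosing with fresh media; last 24h media collected.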

The nature of assay [12]: STM_H9_NormalizedViability: Cytotoxicity Assessment at 120 hours in the Stemina devTOX quickPredict H9 human embryonic stem cell (hESC)-based Assay (AID 2283784). The procedure, abridged: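 CellTiter-Fluor RFU, background-subtracted, expressed relative to 0.1% DMSO neutral control by plate. Pluripotent H9 cells; treatment with daily re-dosing. Plates carried 1uM methotrexate (positive) and 5 nM methotrexate (negative) references.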

The target in assay [13] is Thyroid hormone receptor alpha (Rattus norvegicus) + Thyroid hormone receptor beta (Rattus norvegicus) (UniProt P18113+P63059). Briefly: TOX21_TR_LUC_GH3_Agonist_Followup: Tox21 GH3 Thyroid Hormone Receptor Agonism Luciferase Follow-Up Assay (AID 2283939). The procedure, abridged:
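Agonist-mode confirmatory run: 15 concentrations (5 nM to 92 uM final) on GH3 rat pituitary cells, 24 h at 37C/5% CO2, T3 as positive control. Luminescence read with ONE-Glo after 30 min.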

The target of another assay is THRA (gene 7067) (UniProt P10827). Kind of assay: TOX21_TRA_COA_Agonist_Followup_ratio: Tox21 Thyroid Hormone Receptor alpha Agonism through Coactivator Recruitment Follow-Up Assay, Ratio (AID 2283948; active means hit-call score of the fitted dose curve at least 0.9, where 1 is the maximum; inactive means score below 0.9). The procedure, abridged: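 GST-TRa LBD 2.5 nM + 0.10% BSA + cpd; add fluorescein-SRC-2 200 nM, Tb-anti-GST 2 nM. TR-FRET ex 340, em 520/495 ratio. Norm: DMSO 0%, T3 100%; gain-of-signal fit.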

Assay [14] addresses THRB (gene 7068) (UniProt P10828). Kind of assay: TOX21_TRB_BLA_Agonist_Followup_ratio: Tox21 Thyroid Hormone Receptor beta Agonism Beta-lactamase (BLA) Follow-Up Assay, Ratio (AID 2283954). The procedure, abridged: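 Agonist mode: compounds (11-point, triplicate) incubated 18 h with HEK293T cells carrying GAL4-DBD/human TRβ-LBD and UAS-β-lactamase. Blue/green (460/530 nm) FRET ratio read after 2 h CCF4-AM loading; CellTiter-Glo viability run in the same plates.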

The target is the same in assay [15]. Briefly: TOX21_TRB_COA_Agonist_Followup_ratio: Tox21 Thyroid Hormone Receptor beta Agonism through Coactivator Recruitment Follow-Up Assay, Ratio (AID 2283963; active means hit-call score of the fitted dose curve at least 0.9, where 1 is the maximum; inactive means score below 0.9). Put shortly:
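GST-TRb LBD 5.0 nM + 0.10% BSA + cpd; add fluorescein-SRC-2 200 nM / Tb anti-GST Ab 2 nM; TR-FRET ex 340, em 520:495; norm DMSO 0%, T3 100%.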

The target of assay [16] is Retinoic acid receptor RXR-alpha (Homo sapiens) (UniProt P19793). Briefly: TOX21_TR_RXR_BLA_Agonist_Followup_ratio: Tox21 Thyroid Hormone Receptor beta Retinoid X Receptor alpha (RXRa) Agonism Beta-lactamase (BLA) Follow-Up Assay, Ratio (AID 2283968). The procedure, abridged: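 Read-out: blue/green (460:530 nm) FRET ratio from cleaved vs uncleaved CCF4 substrate, fitted for gain of signal relative to DMSO. Cells: HEK293T with RXRa-UAS-bla reporter; 16 h compound exposure, 11 concentrations, triplicate.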

Assay [17] in a line: TOX21_TR_RXR_BLA_Agonist_Followup_viability: Viability Assessment in the Tox21 Thyroid Hormone Receptor beta Retinoid X Receptor alpha (RXRa) Agonism Beta-lactamase (BLA) Follow-Up Assay (AID 2283970). Put shortly:
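CellTiter-Glo ATP quantitation as viability read-out in RXRa-bla HEK293T cells (2,500/well, charcoal-stripped 2% FBS medium), 16h compound incubation at 37C. Loss of signal versus DMSO taken as cytotoxicity, analyzed by bidirectional curve fitting.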

Sequence of Cellular tumor antigen p53 (Homo sapiens) (P04637 whole entry, looked up): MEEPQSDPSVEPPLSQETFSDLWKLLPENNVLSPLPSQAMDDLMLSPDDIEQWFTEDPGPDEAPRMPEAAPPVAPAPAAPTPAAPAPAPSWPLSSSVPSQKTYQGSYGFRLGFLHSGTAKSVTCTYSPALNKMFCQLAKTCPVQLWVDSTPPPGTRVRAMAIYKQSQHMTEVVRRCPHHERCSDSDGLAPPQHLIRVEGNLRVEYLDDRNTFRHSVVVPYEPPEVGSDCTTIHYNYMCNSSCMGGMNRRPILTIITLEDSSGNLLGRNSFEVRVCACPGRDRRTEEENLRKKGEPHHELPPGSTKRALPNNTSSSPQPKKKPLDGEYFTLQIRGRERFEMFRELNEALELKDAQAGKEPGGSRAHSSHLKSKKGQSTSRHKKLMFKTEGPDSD
Sequence of THRB (gene 7068) (P10828 whole entry, looked up, the tested form may be a part): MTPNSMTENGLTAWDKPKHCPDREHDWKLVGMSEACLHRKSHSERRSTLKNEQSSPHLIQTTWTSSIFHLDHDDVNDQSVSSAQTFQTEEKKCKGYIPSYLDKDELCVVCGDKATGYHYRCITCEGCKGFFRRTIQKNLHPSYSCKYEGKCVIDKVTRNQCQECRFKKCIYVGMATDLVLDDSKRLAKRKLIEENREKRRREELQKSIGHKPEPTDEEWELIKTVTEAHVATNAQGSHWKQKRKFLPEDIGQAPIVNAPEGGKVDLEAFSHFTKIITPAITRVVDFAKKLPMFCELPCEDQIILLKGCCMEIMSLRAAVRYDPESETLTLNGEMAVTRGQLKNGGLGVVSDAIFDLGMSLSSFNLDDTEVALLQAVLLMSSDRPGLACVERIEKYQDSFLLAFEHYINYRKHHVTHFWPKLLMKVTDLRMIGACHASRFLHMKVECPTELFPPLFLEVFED
Sequence of Retinoic acid receptor RXR-alpha (Homo sapiens) (P19793 whole entry, looked up): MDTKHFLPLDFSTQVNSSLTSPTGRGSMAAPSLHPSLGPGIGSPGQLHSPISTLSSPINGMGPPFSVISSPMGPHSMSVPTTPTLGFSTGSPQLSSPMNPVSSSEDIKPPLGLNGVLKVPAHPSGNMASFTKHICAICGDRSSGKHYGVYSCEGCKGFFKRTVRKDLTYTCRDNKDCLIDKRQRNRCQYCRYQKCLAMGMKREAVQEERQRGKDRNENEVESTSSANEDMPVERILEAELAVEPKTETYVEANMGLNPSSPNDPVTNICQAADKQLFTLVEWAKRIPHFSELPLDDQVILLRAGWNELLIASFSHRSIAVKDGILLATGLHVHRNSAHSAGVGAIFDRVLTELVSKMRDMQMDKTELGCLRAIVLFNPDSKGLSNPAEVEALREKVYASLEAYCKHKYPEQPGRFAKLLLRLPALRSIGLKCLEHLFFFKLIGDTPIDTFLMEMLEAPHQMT
Sequence of Thyroid hormone receptor alpha (Rattus norvegicus) + Thyroid hormone receptor beta (Rattus norvegicus) (P63059 whole entry, looked up): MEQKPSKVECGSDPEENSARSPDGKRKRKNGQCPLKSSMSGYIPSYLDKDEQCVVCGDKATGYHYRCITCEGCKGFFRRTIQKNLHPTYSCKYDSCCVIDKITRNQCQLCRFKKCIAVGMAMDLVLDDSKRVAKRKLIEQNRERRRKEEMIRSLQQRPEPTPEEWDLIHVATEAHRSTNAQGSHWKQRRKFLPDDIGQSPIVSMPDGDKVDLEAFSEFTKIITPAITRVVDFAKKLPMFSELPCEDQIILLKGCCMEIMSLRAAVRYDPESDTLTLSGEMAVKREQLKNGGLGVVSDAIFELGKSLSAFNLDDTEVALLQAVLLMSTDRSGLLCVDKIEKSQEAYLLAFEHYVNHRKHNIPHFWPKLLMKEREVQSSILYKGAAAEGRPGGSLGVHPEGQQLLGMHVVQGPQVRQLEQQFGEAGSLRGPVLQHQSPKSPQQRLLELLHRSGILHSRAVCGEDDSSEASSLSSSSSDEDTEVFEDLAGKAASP
Sequence of Thyroid hormone receptor alpha (Rattus norvegicus) + Thyroid hormone receptor beta (Rattus norvegicus) (P18113 whole entry, looked up): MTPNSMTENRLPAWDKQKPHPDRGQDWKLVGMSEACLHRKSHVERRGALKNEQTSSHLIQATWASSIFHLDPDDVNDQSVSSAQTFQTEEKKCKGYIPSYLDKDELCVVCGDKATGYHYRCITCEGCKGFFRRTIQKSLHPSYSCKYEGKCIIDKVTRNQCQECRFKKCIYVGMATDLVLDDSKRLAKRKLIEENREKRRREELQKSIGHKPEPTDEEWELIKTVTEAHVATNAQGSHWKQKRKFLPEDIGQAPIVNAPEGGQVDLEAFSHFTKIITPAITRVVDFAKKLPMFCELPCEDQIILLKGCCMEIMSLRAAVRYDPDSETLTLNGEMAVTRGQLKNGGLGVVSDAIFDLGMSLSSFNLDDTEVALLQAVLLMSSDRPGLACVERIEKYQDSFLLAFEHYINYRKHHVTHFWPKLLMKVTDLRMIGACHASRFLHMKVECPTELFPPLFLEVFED
Sequence of THRA (gene 7067) (P10827 whole entry, looked up, the tested form may be a part): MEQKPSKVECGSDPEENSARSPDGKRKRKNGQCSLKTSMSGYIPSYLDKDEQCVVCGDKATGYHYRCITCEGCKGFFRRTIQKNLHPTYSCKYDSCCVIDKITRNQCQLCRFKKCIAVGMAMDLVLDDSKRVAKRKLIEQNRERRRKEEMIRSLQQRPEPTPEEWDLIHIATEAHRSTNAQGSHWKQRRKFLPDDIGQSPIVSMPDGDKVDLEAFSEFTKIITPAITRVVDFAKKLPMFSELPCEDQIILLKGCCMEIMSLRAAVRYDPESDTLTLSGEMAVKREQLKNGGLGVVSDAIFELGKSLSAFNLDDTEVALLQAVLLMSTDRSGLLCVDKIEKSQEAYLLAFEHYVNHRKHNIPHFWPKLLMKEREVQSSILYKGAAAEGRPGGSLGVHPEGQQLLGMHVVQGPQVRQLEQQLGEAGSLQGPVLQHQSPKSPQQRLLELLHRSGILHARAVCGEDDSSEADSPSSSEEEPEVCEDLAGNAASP

For the compound `O=C(O)c1ccccc1C(=O)Nc1cccc2ccccc12`, the compound was classed as inactive in assay [1], in assay [2], in [3], in [4], in assay [5] and in assay [9]. The compound was called inactive in assay [10]. Moreover, the values for the AC50 in assay [6], in assay [7] and in assay [8] were 70.1 µM (active), 85.4 µM (active) and 53.8 µM (active), respectively.

As for `CNC(=O)NC(O)C(Cl)(Cl)Cl` (stereo not drawn), the outcome in assay [1], in assay [2], in assay [3], in assay [5] and in [6] was inactive.

Consider `c1ccc2c(c1)CCNC2`, for which the compound was classed as inactive in assay [1], in assay [2], in assay [3], in [5] and in assay [6].

As to `CC(=O)OCC1=C(C(=O)O)N2C(=O)[C@@H](N)[C@H]2SC1`, the call in [1], in [2] and in assay [4] was inactive.

Regarding `CCC(C(N)=O)N1CCCC1=O` (stereo not drawn), the compound was called inactive in assay [1], in [2], in [4], in [5] and in [6].

With `O=CC=Cc1ccccc1`, the AC50 is 83.9 µM (active) in assay [11] and 93.6 µM (active) in assay [12]. In addition, in assay [10], the result was inactive.

Take `CCCN(CC1CC1)c1c([N+](=O)[O-])cc(C(F)(F)F)cc1[N+](=O)[O-]`: in assay [7], the concentration at half-maximal activity (AC50) is 25.4 µM (active).

As to `COc1ccc(OC)c([C@@H](O)[C@H](C)N)c1`, the AC50 in assay [13] was 14.9 µM (active). The result (with THRA (gene 7067); with THRB (gene 7068) [14]; with THRB (gene 7068) [15]; in [16]; in [17]) was inactive.

One may read the AC50 as the concentration at which the activity in the assay is half-maximal.
